Measurements: PubChem BioAssay (NCI)
The panel holds about 83,000 compounds, 20% with a hit somewhere; the sample as a whole holds those more often.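 Each cell line was grown in a 96-well plate and treated with one concentration of compound for 48 hours. Values below 10 were considered active.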 Unmarked numbers belong to inactive results. The source made the active and inactive calls.

Assays:
Experiment in all cases: NCI-60 one-dose screen, 48 h (100 = growth as untreated, 0 = no growth, -100 = all killed)
Settings in all cases: 10 µM unless noted
NCI-H23 lung = test system: NCI-H23 lung
NCI-H226 lung = test system: NCI-H226 lung
NCI-H322M lung = test system: NCI-H322M lung
HOP-62 NSCLC = test system: HOP-62 NSCLC
NCI-H460 lung = test system: NCI-H460 lung
HOP-92 NSCLC = test system: HOP-92 NSCLC
NCI-H522 lung = test system: NCI-H522 lung
A549/ATCC NSCLC = test system: A549/ATCC NSCLC
786-0 renal = test system: 786-0 renal
COLO 205 colon = test system: COLO 205 colon
DU-145 prostate = test system: DU-145 prostate
K-562 leukemia = test system: K-562 leukemia
MALME-3M melanoma = test system: MALME-3M melanoma
MDA-MB-231 breast = test system: MDA-MB-231 breast
RXF 393 renal = test system: RXF 393 renal
SF-268 CNS = test system: SF-268 CNS
SF-295 CNS = test system: SF-295 CNS
SF-539 CNS = test system: SF-539 CNS
UACC-257 melanoma = test system: UACC-257 melanoma
M14 melanoma = test system: M14 melanoma

| SMILES | growth (NCI-H23 lung) | growth (NCI-H226 lung) | growth (NCI-H322M lung) | growth (HOP-62 NSCLC) | growth (NCI-H460 lung) | growth (HOP-92 NSCLC) | growth (NCI-H522 lung) | growth (A549/ATCC NSCLC) | growth (786-0 renal) | growth (COLO 205 colon) | growth (DU-145 prostate) | growth (K-562 leukemia) | growth (MALME-3M melanoma) | growth (MDA-MB-231 breast) | growth (RXF 393 renal) | growth (SF-268 CNS) | growth (SF-295 CNS) | growth (SF-539 CNS) | growth (UACC-257 melanoma) | growth (M14 melanoma) |
| --- | --- | --- | --- | --- | --- | --- | --- | --- | --- | --- | --- | --- | --- | --- | --- | --- | --- | --- | --- | --- |
| O=C1NC(=S)N[C@H]1CC(=O)n1cnc2ccccc21 | 92.3% | 93.6% | 105% | 93% | 104% | 96.1% | 98.4% | 105% | 102% | 111% | 109% | 114% | 98.2% | 101% | 99.7% | 100% | 100% | 99% | 116% | 96.8% |
| Cn1cc(-c2nonc2-c2c[nH]c3ccccc23)c2cccnc21 | 54.4% | 30.2% | 88.6% | 36.5% | 21.6% | 62.2% | 18.4% | 36.2% | 65.8% | 37.6% | 67.7% | 12.7% | 50.5% | 59.6% | 36.1% | 56.5% | 51.4% | 41.9% | 55% | 21.2% |
| Fc1ccc2[nH]cc(SSc3c[nH]c4ccc(F)cc34)c2c1 | 45.9% | 52% | 89.7% | 31.7% | 30.5% | -27.9% (active) | 0.948% (active) | 19.3% | 60.8% | 40.9% | 90.4% | 23.2% | 83.6% | 42.7% | 14.4% | 17.7% | -17.2% (active) | 36.8% | 78.7% | 53.2% |
| CCOC(=O)c1sc2nc(-c3cccc(O)c3)nc(N3CCOCC3)c2c1C | 69.3% | 82.8% | 70.7% | 68.5% | 68.2% | 30.8% | 46.1% | 47.4% | 67.7% | 105% | 38.9% | 60.5% | 62.7% | 47.6% | 18.4% | 48.9% | 81% | 51.3% | 82.6% | 69.2% |
| c1csc(C2=NN3C(C2)c2ccccc2OC3c2ccncc2)c1 (stereo not given) | 89.8% | 85.8% | 93.1% | 106% | 100% | 87.4% | 87% | 96.2% | 98.7% | 112% | 97% | 99.2% | 86.9% | 89.1% | 105% | 89.5% | 96.1% | 96.7% | 96.5% | 105% |
| COc1ccc(C(=O)COc2ccc(/C=C3\COc4ccc(OC)cc4C3=O)cc2)cc1 | 77.6% | 85.9% | 96.1% | 110% | 104% | 77.7% | 70.1% | 77.9% | 90.5% | 122% | 107% | 33.7% | 90.2% | 106% | 21.7% | 112% | 144% | 105% | 29.2% | 95% |
| COc1cc2nc(N3CCCC3)nc(NCCc3ccccc3)c2cc1OC | 59.5% | 90.5% | 75.2% | 68.5% | 10.1% | 74.6% | 61.7% | 18.5% | 81.5% | -84.8% (active) | 37.6% | -19.3% (active) | 82.1% | 59.3% | 67.9% | 87.2% | 80% | 86.1% | 115% | 78.4% |
| O=C1/C(=C/c2ccc3c(c2)OCO3)SC(=S)N1CCc1ccc(O)cc1 | 94.1% | 102% | 97.3% | 102% | 102% | 72% | 48.2% | 93.5% | 75.2% | 116% | 52.3% | 95.8% | 89.5% | 91.2% | 111% | 95.2% | 99.5% | 91.8% | 99.7% | 94.4% |
| N#CN1CC[C@H](C(=O)Nc2cc3cc(C(N)=O)ccc3cn2)C1 | -8.58% (active) | -10% (active) | 13.6% | -27.1% (active) | 6.93% (active) | -6.94% (active) | -50% (active) | 1.68% (active) | 4.19% (active) | -70.1% (active) | 7.18% (active) | 2.99% (active) | -21.8% (active) | -0.49% (active) | -52.3% (active) | -9.68% (active) | 2.85% (active) | -35.9% (active) | -27.9% (active) | -26.5% (active) |
| CCN(CC)c1ccc(/C=N\NC(=O)/C=C/C=C/c2ccc3c(c2)OCO3)c(O)c1 | 49.7% | 49.5% | 31.2% | 28.5% | 19.8% | 48.4% | 12.5% | 53.3% | 47.2% | 39.9% | 53.2% | 17.6% | 56.5% | 43.2% | 72.6% | 33.7% | 41.7% | 22.7% | 24.2% | 36.4% |
| COc1ccc(S(=O)(=O)N2CCN(C)CC2)cc1NC(=O)c1[nH]c(C)c2c1CCCCC2=O | 66.9% | 61.7% | 59.9% | 43.4% | 73.3% | 34.6% | 50.1% | 62.3% | 58.6% | 33.1% | 87.1% | 46.9% | 52% | 51.1% | 84.3% | 82% | 54.7% | 52.5% | 57.9% | 54.4% |
| C=C(C)C(=O)Nc1ccc(NC(C)C)cc1 | 113% | 131% | 150% | 104% | 139% | 143% | 159% | 112% | 96.8% | 148% | 133% | 134% | 220% | 123% | 29.7% | 107% | 147% | 100% | -7.29% (active) | 101% |
| C=CCSSC1N=CNc2nc[nH]c21 (stereo not given) | 54.6% | 73% | 42.8% | 1.1% (active) | 52.5% | 30.8% | 0.803% (active) | 95.1% | 13.9% | 34.9% | 35.8% | 11.9% | 29.9% | 39.8% | 42.5% | 27.6% | 33.2% | 16.4% | 43.6% | 8.72% (active) |
| COc1ccc(C(=O)COc2cccc(/C=C3\CSc4ccccc4C3=O)c2)cc1 | 12.9% | 79.9% | 62.4% | 86.9% | 72.6% | 60.4% | -63.1% (active) | 87.4% | 80.2% | 105% | 102% | -73.4% (active) | -67.2% (active) | 76.6% | -39.6% (active) | 51.7% | 38% | 62.5% | -35.8% (active) | -26.3% (active) |
| COc1ccc(S(=O)(=O)N2CC3(COC3)C2)cc1NC(=O)c1[nH]c(C)c2c1CCCCC2=O | 59.4% | 53.3% | 56.3% | 40.6% | 71.2% | 48.2% | 32.3% | 62.6% | 56.5% | 37.5% | 79.6% | 45.1% | 61.1% | 47.1% | 76% | 78.1% | 52.8% | 45.3% | 51.9% | 58.1% |
